# In PubChem BioAssay (NCI):
# “And” between values parts separate entries of the source, which are not always exact repeats. Identical values can stand only once. The panel holds about 83,000 compounds, 20% with a hit somewhere; the sample as a whole holds those more often.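 Growth was measured after 48 h exposure to one concentration of compound in 96-well plates. Values under 10 count as active.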 Unmarked numbers belong to inactive results. The source made the active and inactive calls.
# System: MDA-MB-468 breast
# Test: NCI-60 one-dose screen, 48 h (100 = growth as untreated, 0 = no growth, -100 = all killed)
# Details: 10 µM unless noted
row,SMILES,growth
1,C#CCN1C(=O)/C(=c2\sc3n(c2=O)C2C(NN=3)N(CC)C(=O)N2CC)c2ccccc21 (centres undefined),-26.9% (active)
2,Nc1ncnc2c1ncn2C1CC(O)C(CO)O1 (centres undefined),113% and 99.9%
3,Cc1cccc2c(=O)c3c(sc12)c(NCCN)nc1ccccc13,-57.3% (active)
4,COc1cc(C2CC(c3ccc(Nc4ccnc5cc(Cl)ccc45)cc3)=NN2C=O)cc(OC)c1OC (centres undefined),-7.9% (active)
